Data on 86 sequences can be found in the supplement of paper PMC12636033.

± gives the standard deviation of the averaged measurements. Over roughly 33,000 sequences, “E-score (rank enrichment, -0.5 to 0.5)” has its median near -0.0075; the highest 2% begin near 0.23. What follows is part of a selection rich in the highest values, with near analogues and random picks from the rest.

For this assay, the system named is WT Max(13-93) synthetic (M65Nle). Nature of the assay: PBM 8-mer E-score (E-score (rank enrichment, -0.5 to 0.5)); higher = stronger preferential binding. The method, then:
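Protein binding microarray (universal PBM chip covering all 10-mers in fixed probe flanks) with chemically synthesized human Max(13-93) bHLH-LZ analogs (not full-length Max) bearing noncanonical residues (hArg, Tha, Aib, Nle at 65) and aromatic Cys staples. Read-out per 8-mer (and its reverse complement): E-score (rank-based enrichment, -0.5 to 0.5) and Z-score of median probe intensity.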
Turning to CACGCGGG, the “PBM 8-mer E-score” value was 0.224 ± 0.044. GAGTCCCA: the “PBM 8-mer E-score” value is -0.0366 ± 0.0061. The figure for CACATGTA is 0.379 ± 0.0071; for CCCGTGAG it is -0.0893 ± 0.044; for ATACGCAG it is -0.0132 ± 0.082. The figure for ACGTTATG is 0.24 ± 0.0059; for ATTAAACC it is 0.0834 ± 0.057. Take CTATGGTA: the “PBM 8-mer E-score” value was 0.0296 ± 0.11. To AATATATA belongs 0.175 ± 0.01; to CTCAAACA, 0.117 ± 0.014; to TCGGTAAA, 0.0761 ± 0.071. As for ACAAACAG, the “PBM 8-mer E-score” value came out at -0.0244 ± 0.058.

As to ATCTTAGG, the “PBM 8-mer E-score” value was -0.0691 ± 0.031.

Turning to ATTCAACA, the “PBM 8-mer E-score” value was found to be 0.131 ± 0.1.

On to CCTGCCGC, for which the “PBM 8-mer E-score” value is -0.2994 ± 0.0014.

In the case of AGCATGCG, the “PBM 8-mer E-score” value is 0.326 ± 0.055.

For the sequence ACGTGTCA, the “PBM 8-mer E-score” value came to 0.3263 ± 0.0031. To CGTAGAAA belongs 0.2 ± 0.024. The figure for AATAGAGG is 0.00232 ± 0.055; for GTAAAATA it is 0.0829 ± 0.0054. AGGAGATA: the “PBM 8-mer E-score” value was 0.0677 ± 0.065. Regarding ATGGAGCC, the “PBM 8-mer E-score” value is -0.159 ± 0.086. The figure for CACACGTG is 0.4756 ± 0.0046. In the case of AACCTCAT, the “PBM 8-mer E-score” value was 0.156 ± 0.065. As to CAAATCAA, the “PBM 8-mer E-score” value was found to be 0.245 ± 0.008. With CCCCCCGA, the “PBM 8-mer E-score” value came to -0.154 ± 0.12. The figure for AGTACACG is 0.233 ± 0.032; for CCGTCTAC it is 0.0424 ± 0.084; for AACCATGT it is 0.2698 ± 0.00089. The figure for ATCGTGAC is -0.123 ± 0.014; for CGTACACA it is 0.15 ± 0.012. To GCCTACAC belongs -0.0291 ± 0.029.

For the sequence CGTACACG, the “PBM 8-mer E-score” value is 0.257 ± 0.018. For the sequence CCAATTCG, the “PBM 8-mer E-score” value worked out at 0.00099 ± 0.067. AGTAGCGA: the “PBM 8-mer E-score” value stood at -0.0978 ± 0.08.

In the case of CATGCTGA, the “PBM 8-mer E-score” value was 0.169 ± 0.029. To GATGTATA belongs 0.117 ± 0.02. As for GAGCCGGC, the “PBM 8-mer E-score” value was -0.26 ± 0.041.

GGACCGAC: the “PBM 8-mer E-score” value was -0.168 ± 0.097. The figure for ACAATTCA is 0.0972 ± 0.033; for CGGGGTCC it is -0.276 ± 0.066. The figure for TACGGTCA is -0.0681 ± 0.052; for ACCACCTC it is 0.0118 ± 0.00067; for ACTCGGTA it is -0.0471 ± 0.064. The figure for GTCCTAAC is -0.0552 ± 0.13. For the sequence ACATATAA, the “PBM 8-mer E-score” value was 0.309 ± 0.078. To GCACATAC belongs 0.0278 ± 0.096; to ATTAAATA, 0.174 ± 0.085. For AATCACGA, the “PBM 8-mer E-score” value is 0.0321 ± 0.13. To GCCCGAGC belongs 0.035 ± 0.06. To GCGTGCCC belongs -0.0787 ± 0.13; to ATATAGTA, 0.228 ± 0.029; to CACGCGAC, 0.271 ± 0.066. To ACCATCCA belongs 0.0359 ± 0.035.

ACATCATG: the “PBM 8-mer E-score” value is -0.0233 ± 0.006.

In the case of CCAGCCCA, the “PBM 8-mer E-score” value is -0.176 ± 0.14.

GGATGATA: the “PBM 8-mer E-score” value was -0.00911 ± 0.064. The figure for GATGTGCA is 0.052 ± 0.059. For the sequence CGGTGACA, the “PBM 8-mer E-score” value was found to be -0.162 ± 0.13. CATGTGAC: the “PBM 8-mer E-score” value stood at 0.3772 ± 0.0032. Turning to AAATGTTG, the “PBM 8-mer E-score” value was found to be -0.0126 ± 0.086. The figure for ATTTCTAA is -0.0149 ± 0.032; for CCATGCGA it is 0.087 ± 0.11. To CAATATTA belongs 0.157 ± 0.12; to TAATGGTA, 0.0384 ± 0.1. To AAAAACGA belongs 0.25 ± 0.03.

Regarding ACATGTAG, the “PBM 8-mer E-score” value was determined as 0.329 ± 0.031.

Take CCGAATCG: the “PBM 8-mer E-score” value was -0.0138 ± 0.033. The figure for ATTTCGTG is 0.0519 ± 0.051. To GCCTCCCA belongs -0.155 ± 0.12. The figure for GACGTCGC is -0.091 ± 0.13. On to CTAACACA, for which the “PBM 8-mer E-score” value is 0.121 ± 0.13. The figure for CGCTGGCC is -0.289 ± 0.025. The figure for ATTAATAA is 0.195 ± 0.023. The figure for AGGGCCGA is 0.0332 ± 0.068; for ACCGCGCT it is -0.146 ± 0.012.

As for ACGCGCGC, the “PBM 8-mer E-score” value is 0.0593 ± 0.05. Consider GAACAAGA, for which the “PBM 8-mer E-score” value is 0.137 ± 0.095. In the case of ATTTGAAA, the “PBM 8-mer E-score” value was 0.124 ± 0.0068. To TGCCGGAA belongs -0.154 ± 0.028; to CCATGCGC, 0.153 ± 0.069; to ACATATCA, 0.252 ± 0.013. Consider CGTTATAA, for which the “PBM 8-mer E-score” value was 0.0918 ± 0.12. Take CCGTGAGC: the “PBM 8-mer E-score” value was determined as -0.142 ± 0.048. As for ACGCGTAA, the “PBM 8-mer E-score” value was 0.105 ± 0.048. The figure for CCCATGTA is 0.0146 ± 0.049.
